Test systems include NCI-H23 lung; NCI-H226 lung; NCI-H322M lung; HOP-62 NSCLC; NCI-H460 lung; HOP-92 NSCLC; NCI-H522 lung; A549/ATCC NSCLC; 786-0 renal; COLO 205 colon; DU-145 prostate; K-562 leukemia; MDA-MB-231 breast; RXF 393 renal; SF-268 CNS; SF-295 CNS; SF-539 CNS; M14 melanoma; MALME-3M melanoma; UACC-257 melanoma.
Holding throughout (experiment): NCI-60 one-dose screen, 48 h (100 = growth as untreated, 0 = no growth, -100 = all killed)
What all share (conditions): 10 µM unless noted

This is part of a sample that, as a whole, favours compounds with a hit. Of some 83,000 tested, about 20% had one in any assay.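 The endpoint reported here, percent growth, reads 100 for growth as untreated, 0 for no net growth and -100 for all cells dead.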 A number with no mark means an inactive call. Calls of active or inactive are those of the source. The calls were made as follows: active = growth percent below 10; inactive = the rest.

Turning to `Cc1ccc(-c2nc3ccc(Cl)cn3c2NC2CCCCC2)o1`, the growth in the assay with NCI-H23 lung is 81.3%; in the assay on NCI-H226 lung it was 84.5%; in the assay with NCI-H322M lung, 93.1%; in the assay on HOP-62 NSCLC, 87%; with NCI-H460 lung, 97.6%; in the assay on HOP-92 NSCLC it was 73.1%. Also, the growth was 57.3% with NCI-H522 lung; 79.5% in the assay on A549/ATCC NSCLC; 87.8% with 786-0 renal; 79.6% in the assay on COLO 205 colon; 104% in the assay on DU-145 prostate; 74.5% in the assay on K-562 leukemia. Besides, the growth in the assay with MDA-MB-231 breast is 84.7%; in the assay on RXF 393 renal, 83.1%; in the assay with SF-268 CNS, 80%; with SF-295 CNS it was 91.3%; with SF-539 CNS, 95.4%; in the assay on M14 melanoma, 101%.

Take `CN1CCN(CCCOc2cccc3nc(Nc4ccc(Cl)c(C(F)(F)F)c4)ccc23)CC1`: the growth was 18.8% in the assay on NCI-H23 lung; 77.1% in the assay on NCI-H226 lung; 15.9% in the assay on NCI-H322M lung; 15.5% with HOP-62 NSCLC; -19.3% (active) in the assay with NCI-H460 lung; 10.2% with HOP-92 NSCLC. Moreover, the growth in the assay with NCI-H522 lung is -40.6% (active); in the assay with 786-0 renal it was -42.9% (active); in the assay with COLO 205 colon, -61.6% (active); in the assay with DU-145 prostate, 4.82% (active); in the assay with K-562 leukemia, -41.3% (active); with MALME-3M melanoma, 34.1%. Besides, the growth was -44.5% (active) in the assay with MDA-MB-231 breast; 14.7% in the assay with RXF 393 renal; 28.3% with SF-268 CNS; -11% (active) with SF-295 CNS; 7.03% (active) in the assay with SF-539 CNS; 59.3% in the assay on UACC-257 melanoma. Moreover, the growth with M14 melanoma is -54.6% (active).

Turning to `Cc1cc(Nc2ncc(Cl)c(Nc3ccccc3S(=O)(=O)C(C)C)n2)c(OC(C)C)cc1C1CCNCC1`, the growth with NCI-H23 lung is -86.5% (active); in the assay with NCI-H226 lung, -64.8% (active); with NCI-H322M lung it was -93.9% (active); in the assay on HOP-62 NSCLC it was -94.5% (active); with NCI-H460 lung, -86.5% (active); in the assay on HOP-92 NSCLC, -92.3% (active). Further, the growth in the assay with NCI-H522 lung was -89.3% (active); with 786-0 renal, -91.2% (active); in the assay with COLO 205 colon, -88.2% (active); with DU-145 prostate it was -99% (active); in the assay with K-562 leukemia, -53.5% (active); in the assay with MALME-3M melanoma, -84.9% (active). For the same compound, the growth is -88% (active) with MDA-MB-231 breast; -93.4% (active) in the assay with RXF 393 renal; -95.3% (active) in the assay on SF-268 CNS; -91.6% (active) with SF-295 CNS; -98.9% (active) with SF-539 CNS; -90.1% (active) in the assay on UACC-257 melanoma. Also, in the assay on M14 melanoma, the growth was -95.2% (active).

`O=C1NC(=O)[C@@H](c2cn3c4c(cccc24)CCC3)[C@@H]1c1c[nH]c2ccccc12`: the growth was 32.5% in the assay with NCI-H23 lung; 57% with NCI-H226 lung; 41.9% in the assay with NCI-H322M lung; 5.24% (active) in the assay with HOP-62 NSCLC; 5.41% (active) in the assay with NCI-H460 lung; 31% with HOP-92 NSCLC. In addition, the growth was -0.0655% (active) in the assay with NCI-H522 lung; 21.5% in the assay on 786-0 renal; -57.3% (active) in the assay on COLO 205 colon; 15% with DU-145 prostate; 9.6% (active) with K-562 leukemia; 59.7% with MALME-3M melanoma. Besides, the growth was 34.1% in the assay with MDA-MB-231 breast; 6.54% (active) in the assay with RXF 393 renal; 34.2% with SF-268 CNS; 19.2% in the assay on SF-295 CNS; -17.3% (active) in the assay with SF-539 CNS; 38.5% in the assay with UACC-257 melanoma. In addition, in the assay with M14 melanoma, the growth is 8.08% (active).

Regarding `COC(=O)c1[nH]cnc1/N=N/N(C)CCO`, the growth with NCI-H23 lung was 96.3%; in the assay with NCI-H226 lung, 101%; in the assay with NCI-H322M lung, 108%; in the assay with HOP-62 NSCLC, 97.4%; with NCI-H460 lung, 105%; in the assay on HOP-92 NSCLC, 128%. Further, the growth in the assay on NCI-H522 lung is 92%; in the assay on A549/ATCC NSCLC it was 109%; in the assay with 786-0 renal it was 93.5%; in the assay with COLO 205 colon it was 120%; in the assay with DU-145 prostate, 110%; in the assay on MALME-3M melanoma, 119%. For the same compound, the growth in the assay on MDA-MB-231 breast is 118%; in the assay on SF-268 CNS it was 93%; in the assay on SF-295 CNS it was 112%; with SF-539 CNS it was 95%; with M14 melanoma, 101%.

Take `C[C@@H](Oc1cc(C(=O)Nc2ccc(C(=O)N3CCN(C)CC3)cc2)nnc1N)c1c(Cl)ccc(F)c1Cl`: the growth in the assay with NCI-H23 lung is 62.6%; in the assay on NCI-H226 lung, 66.9%; in the assay with NCI-H322M lung, 92.9%; with HOP-62 NSCLC, 64.8%; in the assay with NCI-H460 lung, 79.8%; in the assay with HOP-92 NSCLC, 48.3%. Also, the growth in the assay with NCI-H522 lung is 71.1%; in the assay with 786-0 renal it was 67.4%; with COLO 205 colon, 55.1%; in the assay on DU-145 prostate it was 84.7%; in the assay with K-562 leukemia, 28.7%; with MALME-3M melanoma it was 65.2%. Moreover, the growth in the assay with MDA-MB-231 breast is 62.2%; with RXF 393 renal, 62.6%; in the assay on SF-268 CNS it was 70.3%; in the assay on SF-295 CNS, 13.9%; with SF-539 CNS, 64.9%; in the assay with UACC-257 melanoma it was 60.9%. In addition, in the assay with M14 melanoma, the growth is 76.9%.

For the compound `CCOC(=O)Sc1ncnc2nc[nH]c12`, the growth in the assay on NCI-H23 lung was 64.8%; with NCI-H226 lung it was 37.4%; in the assay on NCI-H322M lung it was 40.4%; in the assay on HOP-62 NSCLC, 17.2%; in the assay with NCI-H460 lung, 71.8%; in the assay on HOP-92 NSCLC, 12.2%. Further, the growth was -18.8% (active) in the assay on NCI-H522 lung; 104% in the assay with A549/ATCC NSCLC; 18% in the assay on 786-0 renal; 103% in the assay on COLO 205 colon; 38% with DU-145 prostate; 59.2% with MALME-3M melanoma. In addition, the growth with MDA-MB-231 breast was 45.7%; in the assay on SF-268 CNS it was 65.8%; with SF-295 CNS it was 36.8%; in the assay with SF-539 CNS, 36.7%; with M14 melanoma it was 13.7%.

Consider `CN(C)C1CCN(C(=O)c2ccc(NC(=O)Nc3ccc(-c4nc(N5CCOCC5)nc(N5CCOCC5)n4)cc3)cc2)CC1`, for which the growth in the assay on NCI-H23 lung is 8.52% [2.5 µM] (active); with NCI-H226 lung, -18.2% [2.5 µM] (active); with NCI-H322M lung it was -30.3% [2.5 µM] (active); with HOP-62 NSCLC it was -21.5% [2.5 µM] (active); in the assay on NCI-H460 lung, 6.4% [2.5 µM] (active); in the assay on HOP-92 NSCLC, -32% [2.5 µM] (active). Moreover, the growth in the assay with NCI-H522 lung is 8.88% [2.5 µM] (active); in the assay with 786-0 renal, -10.7% [2.5 µM] (active); in the assay on COLO 205 colon it was -31.4% [2.5 µM] (active); in the assay with DU-145 prostate, 2.99% [2.5 µM] (active); with K-562 leukemia, 14.4% [2.5 µM]; in the assay with MALME-3M melanoma, -34.1% [2.5 µM] (active). In addition, the growth with MDA-MB-231 breast was 17.2% [2.5 µM]; in the assay with RXF 393 renal it was -40.4% [2.5 µM] (active); in the assay on SF-268 CNS, 10.6% [2.5 µM]; in the assay with SF-295 CNS it was -31.1% [2.5 µM] (active); with SF-539 CNS, -53% [2.5 µM] (active); in the assay with UACC-257 melanoma it was -40% [2.5 µM] (active). In addition, in the assay with M14 melanoma, the growth was 7.46% [2.5 µM] (active).
